The entries come from a sample that favours hits as a whole.
ALOX12 inh – inhibitors of human 12S-lipoxygenase ALOX12 | P18054 | purified 12hLO, xylenol orange hydroperoxide absorbance | Potency, µM (doses to about 108 µM), for the others: at the highest dose activity change, negative = inhibition, actives largely listed as inhibitors | 580,000 tested, 1.1% active | AID 1671190; further: potency means the concentration at half of the fitted maximal effect
Target sequence (P18054 whole entry, looked up): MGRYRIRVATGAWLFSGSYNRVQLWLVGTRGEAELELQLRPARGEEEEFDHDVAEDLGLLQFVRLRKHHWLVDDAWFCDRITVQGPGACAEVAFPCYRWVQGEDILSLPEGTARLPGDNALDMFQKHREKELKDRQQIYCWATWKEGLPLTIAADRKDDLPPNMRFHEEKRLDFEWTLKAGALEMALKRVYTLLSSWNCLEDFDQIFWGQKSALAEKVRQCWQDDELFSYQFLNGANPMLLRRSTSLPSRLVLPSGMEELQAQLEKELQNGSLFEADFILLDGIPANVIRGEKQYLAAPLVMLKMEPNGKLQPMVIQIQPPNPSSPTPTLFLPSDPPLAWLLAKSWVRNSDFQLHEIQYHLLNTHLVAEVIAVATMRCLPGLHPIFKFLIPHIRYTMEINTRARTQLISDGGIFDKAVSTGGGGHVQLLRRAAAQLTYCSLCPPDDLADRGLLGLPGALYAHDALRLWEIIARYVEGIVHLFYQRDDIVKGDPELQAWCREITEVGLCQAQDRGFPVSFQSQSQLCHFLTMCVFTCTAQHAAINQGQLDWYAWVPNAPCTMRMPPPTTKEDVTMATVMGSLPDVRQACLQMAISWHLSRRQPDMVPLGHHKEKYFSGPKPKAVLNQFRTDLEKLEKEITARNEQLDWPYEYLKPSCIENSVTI
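Purified human 12hLO (150 nM final) in 25 mM Hepes, 0.01% Triton X-100, pH 7.0 was preincubated 15 min at room temperature with compound. Then 40 uM arachidonic acid was added, 30 min. Hydroperoxide was read by Fe-XO absorbance ratio 573/405 nm.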
IL-1B inflam inh – blocks inflammasome-driven IL-1 beta release; activity change, % at 57.5 µM; 360,000 tested, 4.7% active; THP-1 LPS/ATP IL-1B secretion, AlphaLISA, 16 h; stronger effect = lower value; AID 743279; in the data active means activity change below about -50%; inconclusive means mostly about -30% to -49%
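Secreted IL-1B measured by AlphaLISA bead assay after 16 h compound exposure of THP-1 cells; compounds (final up to 57.5 uM) added 1 h before LPS (250 ng/mL) and ATP (1.25 mM) stimulation; lower signal means less secretion.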
HT1080 IDH1KD tx – kills HT-1080 cells with IDH1 knockdown | HT-1080 IDH1 knockdown viability, ATP luminescence, 48 h | Potency, µM (series often up to 46.1 µM), without a hit: at the top dose activity, negative = toxicity, actives largely listed as cytotoxic | 360,000 tested, 2% active | AID 686971;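 further: potency means the concentration at half of the fitted maximal effect; 0% = DMSO wells and -100% = cell-free medium wells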
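% activity derives from luminescence (CellTiter-Glo), normalised to DMSO and no-cell wells. HT-1080-IDH1KD cells, 750/well, had 48 h compound exposure at 37 °C.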
TDP1 cell CPT – DT40-hTDP1 cell growth loss with CPT. 420,000 tested, 12% active. Potency, µM (doses to about 46.2 µM), for inactives: top-dose activity change, negative = growth inhibition, actives largely listed as inhibitors. chicken DT40 Tdp1-/-;hTDP1 cells + 20 nM CPT, ATP luminescence, 48 h; further: potency means the concentration at half of the fitted maximal effect; nearly all actives have a fitted effect of over 55% in size
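Cell growth measured by CellTiter-Glo luminescence after a minimum 48 h, 37 C compound exposure with 20 nM CPT in Tdp1-knockout DT40 cells stably expressing hTDP1, seeded 400/well; qHTS titration format.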
DT40 TDP1 no CPT – qHTS for Inhibitors of human tyrosyl-DNA phosphodiesterase 1 (TDP1): qHTS in cells in absence of CPT; DT40 Tdp1-/- hTDP1 cells, no CPT, ATP luminescence, 48 h; Potency, µM (top dose mostly 46.2 µM), inactives show at the top dose activity change, negative = growth inhibition, most hits filed as inhibitors; 420,000 tested, 15% active; AID 686978, 2013; further: potency means the concentration at half of the fitted maximal effect; nearly all actives have a fitted effect of over 55% in size
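Luminescent ATP content (CellTiter-Glo) served as the growth readout. Knockout chicken DT40 cells expressing human TDP1 were exposed to compounds without camptothecin for a minimum 48 hr at 37 °C.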
HT1080NT lethal – kills 2HG-producing HT-1080-NT fibrosarcoma cells | HT-1080-NT fibrosarcoma viability, CellTiter-Glo ATP luminescence, 48 h | Potency, µM (series often up to 46.1 µM), for inactives: at the top dose activity, negative = less viability, usual class: cytotoxic | 360,000 tested, 1.6% active | AID 686970;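 further: NT is the 2HG producing partner of a matched IDH1 knockdown line; potency means the concentration at half of the fitted maximal effect; 0% = DMSO-treated cells and -100% = media-only wells without cells; nearly all actives have a fitted effect of over 55% in size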
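HT-1080-NT; 750 cells/well; 5% FBS RPMI; 48 h compound, 37 degrees C; CellTiter-Glo luminescence; curve fitting and curve-class assignment.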
* = called active by the depositor; i = inactive; ? = inconclusive; nt = no result shown; [ ] = dose if it differs, or a comment. Unless noted, the call rests on the fitted dose curve; in most records, active means well fitted curve in the direction sought with a large enough effect; inconclusive means small, poorly fitted or top-dose-only effect, or another doubt; inactive means no such curve, though single readings can be large; an effect the other way counts as inactive or inconclusive. Unless noted, on the % scale 0 is the no-effect control and ±100 the full control effect.

SMILES	ALOX12 inh	IL-1B inflam inh	HT1080 IDH1KD tx	TDP1 cell CPT	DT40 TDP1 no CPT	HT1080NT lethal
COC(=O)C1=CN(c2ccc(Oc3ccccc3)cc2)C(N)=C(C#N)C1c1ccccc1 (stereo not given)	?	-1	-23%	?	15µM*	-22%
COc1ccc(-c2sc3ccc(OC)cc3c2-c2ccc(O)cc2)cc1	?	-63*	?	?	?	?
CSc1ccc(CCNC(=O)c2ccc(NC(=O)N3CCSc4nc(C)cc(C)c43)cc2)cc1	-19%	nt	nt	nt	nt	nt
c1ccc(Cc2cc[n+](Cc3ccccn3)cc2)cc1	478%	60	-21%	21µM*	9.2µM*	-2%
CSCc1nc(CNc2nc(C3CCCC3)nc3c2cnn3C)cs1	19%	nt	nt	nt	nt	nt
CC1=C(C)CS(=O)N(S(=O)(=O)c2ccccc2)C1 (stereo not given)	-19%	-50*	?	23µM*	10µM*	?
NC(=O)c1cccc(-c2coc3c(C(=O)NCc4cccnc4)cccc23)c1	-21%	66	?	21µM*	23µM*	-18%
Cc1cc(N(CCO)CCO)ccc1N=Nc1cc(F)ccc1F	-8%	-75*	?	?	?	?
COc1ccc(C(C)=O)c(OS(=O)(=O)c2ccc3c(c2)CCC3)c1	-19%	nt	nt	nt	nt	nt
O=C(N/N=C/c1cccs1)c1n[nH]c2c1CCCC2	i	-26	15µM*	?	21µM*	21µM*
Cc1cnc(CC2CCCN(Cc3ccc(C#N)cc3)C2)n1C(C)C (stereo not given)	62%	nt	nt	nt	nt	nt
O=C(Cc1ccccc1)N1CCCC2(CC(c3ccccc3)=NO2)C1 (stereo not given)	-1%[6.33 µM]	nt	nt	nt	nt	nt
Cc1ccc(C(=O)Nc2ccccc2[N+](=O)[O-])cc1S(=O)(=O)N1CCOCC1	-27%	-64*	?	4%	?	?
Cc1ccc(CNC(=O)C2CCN(C(=O)c3ncn4c3COC(c3ccccc3)C4)CC2)cc1 (stereo not given)	35%	nt	nt	nt	nt	nt
CCNC(=S)NNC(=O)c1ccc(OC)cc1	5%	29	12%	-3%	-5%	7%
NC1=C(Cl)C(=O)c2ccc(S(N)(=O)=O)cc2C1=O	-24%	-98*	6.5µM*	0.41µM*	0.46µM*	8.2µM*
Cc1ccc(CSC2=Nc3ccccc3C3=NC(CC(=O)NCc4cccs4)C(=O)N23)cc1 (stereo not given)	2%	nt	nt	16µM*	16µM*	nt
COc1cc(-c2nnc3sc(Cc4ccccc4)nn23)cc(OC)c1OC	?	100	-26%	21µM*	?	-10%
Cc1[nH]ncc1CNC(=O)C1CCN(C(=O)c2ncn3c2COC(c2ccc(F)cc2)C3)CC1 (stereo not given)	22%	nt	nt	nt	nt	nt
COC(=O)c1sc(NC(=O)c2ccc([N+](=O)[O-])o2)c(C#N)c1C	0%	?	-3%	9.2µM*	6.5µM*	0%
O=C(CCC1N=C2c3ccccc3N=C(SCc3ccc(Cl)cc3)N2C1=O)NCCc1ccccc1 (stereo not given)	-5%	nt	nt	18µM*	?	nt
CN(CCc1ccccc1)C(c1cc2ccccc2o1)c1nnnn1C(C)(C)C (stereo not given)	?	2	?	?	?	-25%
COc1ccc(-c2cc(C(=O)N(C)CCO)c3ccccc3n2)cc1	2%	nt	nt	nt	nt	nt
CCS(=O)(=O)c1cccc(C(=O)N2CCN(c3nc4c(C)ccc(Cl)c4s3)CC2)c1	-16%	nt	nt	16µM*	?	nt
CCCCc1cc(=O)oc2cc(OC(C)C(=O)NCCCO)ccc12 (stereo not given)	3%	nt	nt	nt	nt	nt
SMILES	ALOX12 inh	IL-1B inflam inh	HT1080 IDH1KD tx	TDP1 cell CPT	DT40 TDP1 no CPT	HT1080NT lethal
COc1ccc([C@H]2C[C@H](n3cc(-c4ccc(F)cc4)nn3)[C@@H](O)CN2Cc2cccs2)cc1	-3%	10	2%	5%	-7%	4%
Cc1cc2c(=O)n(C)c(SCC(=O)Nc3ccccc3)nc2s1	20%	41	-9%	-25%	?	-9%
Cc1cc(C)cc(Nc2cc(C(=O)NCc3ccccc3)c3ccccc3n2)c1	-26%	nt	nt	23µM*	21µM*	nt
COC(=O)C(C)Oc1ccc2c(=O)c(-c3ccc(Br)cc3)c(C)oc2c1 (stereo not given)	-12%	nt	nt	nt	nt	nt
Cn1nc([N+](=O)[O-])nc1S(C)(=O)=O	-3%	-101*	16µM*	4.6µM*	4.6µM*	16µM*
O=C(/C=C/c1ccco1)NC(=S)Nc1ccccc1N1CCCC1	?	35	-28%	?	21µM*	-20%
CCN(CC)c1ccc(/C=N/NC(=O)c2nnn(-c3nonc3N)c2C(C)C)c(O)c1	-19%	80	1.3µM*	5.8µM*	3.3µM*	?
CC1(CNc2ccccc2)COc2ccc(C(=O)N3CC[S+](=O)([O-])CC3)cc2N1 (stereo not given)	21%[176 µM]	nt	nt	nt	nt	nt
O=C(Nc1nc(-c2ccccn2)cs1)C1CC(=O)N(c2ccccc2F)C1 (stereo not given)	6%	nt	nt	nt	nt	nt
COc1ccc(-c2noc(C3CCCN(C(=O)c4cccc(F)c4)C3)n2)cc1 (stereo not given)	-6%	-69*	-13%	-29%	18µM*	-3%
N#CC(Cc1cccnc1)C(=O)Nc1ccccc1Br (stereo not given)	-9%	nt	nt	nt	nt	nt
COC[C@@H]1[C@H](C(=O)N2CCc3ccccc32)CCC(=O)N1C	48%	nt	nt	nt	nt	nt
CCOC(=O)c1oc2ccccc2c1NC(=O)CCl	0%	?	?	10µM*	7.3µM*	-20%
CC(Nc1ccc(N2CCCC2=O)cc1)c1nc(C(C)(C)C)no1 (stereo not given)	6%	nt	nt	nt	nt	nt
Cc1ccc(CN2CCN(c3cccc4[nH]ccc34)CC2)cc1	-4%	27	-18%	16µM*	?	-3%
COc1cccc(-c2nc(-c3nnn4c3COC(c3ccc(C)cc3)C4)no2)c1 (stereo not given)	13%	nt	nt	nt	nt	nt
COc1ccc2c(C)c(CC(=O)Nc3cccc(Cl)c3)c(=O)oc2c1	5%	nt	nt	nt	nt	nt
c1ccc(-c2nnc3ccc(-c4ccoc4)nn23)nc1	29%[176 µM]	nt	nt	nt	nt	nt
Clc1cccc(C[n+]2cc(-c3ccccc3)n3c2CCC3)c1	7%	-4	?	2.9µM*	2.6µM*	0%
O=C1N[C@H](CCC(=O)N2CCN(CCc3ccccn3)CC2)C(=O)Nc2ccccc21	0%	nt	nt	nt	nt	nt
CCN(CC)c1ccc(NC(=O)c2cc(CN3CCCC3)on2)c(C)c1	-5%	nt	nt	16µM*	13µM*	nt
Nc1cc(N)c2c(c1)C(=O)c1ccccc1-2	-9%	?	-1%	-12%	?	1%
CSc1nc(=O)[nH]c2nc[nH]c12	nt	nt	nt	-2%	-2%	nt

Source: PubChem BioAssay (National Center for Advancing Translational Sciences (NCATS))
